D2 ag-1: activates the human D2 dopamine receptor. P14416. DiscoveRx PathHunter D2 beta-arrestin, luminescence, 90 min; 100% = 57 uM dopamine signal. activation, % (concentration not given with the values). 360,000 compounds, 0.084% hits; in the data active = activation above about 40%
Target sequence (P14416 whole entry, looked up): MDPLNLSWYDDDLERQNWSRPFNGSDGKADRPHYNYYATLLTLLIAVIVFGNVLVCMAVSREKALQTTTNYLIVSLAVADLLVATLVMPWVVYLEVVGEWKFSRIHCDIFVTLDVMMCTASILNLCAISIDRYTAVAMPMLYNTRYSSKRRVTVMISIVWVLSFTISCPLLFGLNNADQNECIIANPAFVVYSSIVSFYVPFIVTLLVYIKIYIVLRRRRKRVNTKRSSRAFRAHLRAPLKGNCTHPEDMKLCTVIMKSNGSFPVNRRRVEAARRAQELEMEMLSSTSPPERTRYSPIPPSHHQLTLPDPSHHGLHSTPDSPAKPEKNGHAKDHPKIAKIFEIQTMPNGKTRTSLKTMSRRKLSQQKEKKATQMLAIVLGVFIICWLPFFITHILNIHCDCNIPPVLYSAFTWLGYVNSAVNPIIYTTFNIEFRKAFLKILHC
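Agonist mode: compounds alone added to overnight-plated D2 PathHunter cells for 90 min at 37 C, with 57 uM final dopamine (EC100) defining full response. Beta-arrestin recruitment detected by chemiluminescent reagent, read after 1 h at ambient temperature.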
D2 antag: antagonists of human D2 dopamine receptor; 340,000 compounds, 2% hits; P14416; inhibition, % at 10 µM; HEK293 TREx D2 cells, calcium flux, dopamine EC80; in the data active = inhibition above about 30%; inactive = below that, where a call was filed
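In this primary screen, negative modulation is detected by tracking calcium flux after an EC80 dopamine challenge in inducible HEK293 T-REx D2 cells preexposed to test compound for 180 s.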
D2 PAM-1: human D2 receptor positive allosteric modulation. potentiation, % (test concentration not listed). P14416. DiscoveRx D2 beta-arrestin cells, luminescence, 90 min; 100% = 57 uM dopamine signal. 360,000 compounds, 0.23% hits; in the data active = potentiation above about 50%
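PathHunter D2 cells, attached overnight at 37 deg C, received compound in DMSO plus dopamine at EC20 (50 nM final) for 90 min at 37 deg C. Beta-arrestin recruitment was read as luminescence after 1 h with detection reagent at ambient temperature.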
D2 PAM-2: D2 dopamine receptor (human) potentiation. HEK293 T-REx D2, calcium flux, EC20 dopamine potentiation. 340,000 compounds, 0.34% hits. potentiation, % at 10 µM. AID 485347. P14416;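 active = potentiation over 3 SD above the plate norm, cut at about 30% in these data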
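Primary screen. Calcium kinetics in induced HEK293 T-REx D2 cells: compound pre-addition 180 s, EC20 dopamine, 180 s more.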
D2 ag-2: D2 dopamine receptor (human) agonism; HEK293 T-REx D2 cells, calcium flux agonist mode; activation, % at 2 µM; 340,000 compounds, 0.53% hits; AID 485358;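 active = activation over 3 SD above normal in the single-dose calcium agonist read, cut at about 30% in these data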
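Tetracycline-induced HEK293 Trex cells with D2 receptor force-coupled to calcium signaling, plated overnight at 30 C and loaded with no-wash calcium dye. Calcium flux read kinetically for 180 s after compound addition; responses flag agonists.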
Of the large screens only hits and unclear results are named; the others gave an inactive call; ! = not confirmed by another sample. Compounds with a hit are over-represented: about 2.4% of the library has one in this group of screens.

CC(C)OC(=O)c1ccc(NC(=O)c2cncc(Br)c2)cc1	D2 antag 45
CC1(C(=O)O)CCCN(C(=O)c2cc3ccccc3s2)C1 (stereo unspecified)	none (no result: D2 antag, D2 PAM-2, D2 ag-2)
COc1ccc(N2CC(NC(=O)c3cc4ccccc4o3)CC2=O)cc1 (stereo unspecified)	none (no result: D2 ag-1, D2 antag, D2 PAM-1)
Cc1cc(C)cc(C(O)c2ncc(-c3ccc4ccccc4c3)[nH]2)c1 (stereo unspecified)	none (no result: D2 antag, D2 PAM-2, D2 ag-2)
CCOC(=O)N1CCC(c2cc(=O)n3[nH]cc(C(=O)OC)c3n2)CC1	none
Cc1ccc(C)c(OCC(O)CN2CCc3ccccc3C2)c1C (stereo unspecified)	none
COc1cc2c(cc1NC(=O)CN1CCN(S(=O)(=O)c3ccc(C)cc3)CC1)oc1ccccc12	D2 antag 42
N#C/C(=C\c1ccc(-c2ccc(C(=O)O)cc2)o1)C(=O)Nc1ccccc1C(=O)O	none (no result: D2 ag-1, D2 antag, D2 PAM-1)
Cn1nc(C(F)(F)F)c2cc(C(=O)Nc3ccc(Cl)cc3)sc21	D2 antag 64
CCn1ccnc1CN1CCCC(CO)(Cc2cccc(OC)c2)C1 (stereo unspecified)	none
COc1cc(C(C)=O)ccc1OCCCN1CCC(Cc2ccccc2)CC1	D2 antag 35
Cc1cc(=O)oc2cc(OCC(=O)NC3CCCC3)ccc12	D2 PAM-2 30.6
OC(CNCc1ccccc1)c1ccccc1 (stereo unspecified)	none
COc1ccc(N2C(=O)CCC2=O)cc1	D2 antag 34
CCOc1ccc(-c2c(C(=O)N/N=C/c3cccs3)nnn2-c2nonc2N)cc1	D2 ag-1 inconclusive
CCOC(=O)N1CCN(Cc2ccc(O)c3ncccc23)CC1	none
O=C(NC1CC1)C1CCN(S(=O)(=O)c2ccc(Cl)cc2)CC1	D2 antag 32
CCCNC(=O)Cn1nc(-c2ccc(OC)cc2)c2cnc3ccc(F)cc3c21	none (no result: D2 ag-1, D2 antag, D2 PAM-1, D2 ag-2)
O=C1C=C(c2cc(F)ccc2F)C[C@@H](c2ccc(Cl)cc2)C1	none
Cc1ccc(S(=O)(=O)Nc2ccc(Cl)cc2)cc1NC(=O)c1cc2c(s1)CCCC2	D2 PAM-1 72
COc1ccccc1N1CCN(CC(O)COCCOc2ccc(Br)cc2)CC1 (stereo unspecified)	D2 antag 78.5
COc1cccc(CNC(=O)CSc2nc(=O)[nH]c3c2CCCC3)c1	none (no result: D2 ag-1, D2 antag, D2 PAM-1)
COc1cc(N)c(Cl)cc1C(=O)OCC(=O)c1cccs1	D2 antag 33
N/C(=N\OC(=O)c1ccccc1Cl)c1cccc([N+](=O)[O-])c1	D2 ag-1 60
Cc1ccc2c(c1)C1CN(C)CCC1N2C(=O)c1ccccc1NS(=O)(=O)c1ccc(F)cc1 (stereo unspecified)	none
Cc1ccn2c(NC3CCCCC3)c(C)nc2c1	D2 antag 35
Cc1cc(/C=N/NC(N)=S)c(O)c(/C=N/NC(N)=S)c1	D2 ag-2 45
CCc1ccccc1OCCCCN1CCCCC1	D2 antag 89
CC(C)c1ccc(N2C(=O)/C(=C/N(C)C)SC2=S)cc1	D2 ag-2 30
CCn1cc2nc(SCC(=O)Nc3ccc(F)cc3F)n(Cc3ccccc3)c(=O)c2n1	D2 antag 31.9
Cc1cc(C)cc(NC(=O)CCCn2nc(C)c3c(C)n(-c4ccccc4)nc3c2=O)c1	D2 PAM-2 33!
Cc1ccc(CNC(=O)C(=O)NCC(c2cccnc2)N2CCN(c3ccc(F)cc3)CC2)cc1 (stereo unspecified)	none (no result: D2 ag-1, D2 antag, D2 PAM-1)
CC1=C(C#N)C2(O)C(=O)c3ccccc3C2(O)N1 (stereo unspecified)	none
CCn1cc(S(=O)(=O)N2CCN(Cc3cccc(Cl)c3)CC2)cn1	D2 antag 33.5
C=CCNC(=O)c1cccc(NS(=O)(=O)c2ccc(Cl)cc2)c1	none
COc1ccccc1Nc1nc(N)nc(CN2CCCCCC2)n1	none
Cc1cc(C)cc(C(O)c2ncc(-c3ccccc3C(F)(F)F)[nH]2)c1 (stereo unspecified)	none (no result: D2 antag, D2 PAM-2, D2 ag-2)
COc1cccc(CC2(CO)CCCN(Cc3ccc4c(c3)OCCO4)C2)c1 (stereo unspecified)	D2 antag 56.2
Cc1cccc(C(=O)NC(=S)N2CCc3ccccc3C2)c1	none
O=C(c1ccc2nc(N3CCOCC3)sc2c1)N1CCC(Cc2ccccc2)CC1	D2 antag 32
CCOC(=O)Cc1c[nH]c2ccc([N+](=O)[O-])cc12	none (no result: D2 antag, D2 PAM-2, D2 ag-2)
Cc1ccc(NC(=O)C2CCN(S(=O)(=O)c3ccc4c(c3)NC(=O)CO4)CC2)cc1	D2 antag 32
CNc1nc(CC(C)=O)ns1	none
Cn1c(SCc2ccccc2)nnc1-c1c[nH]c2ccccc12	D2 antag 35.2
COc1ccc(-c2noc(CN(C(=O)c3ccc(C)cc3C)C(C)C)n2)cc1	none (no result: D2 ag-1, D2 antag, D2 PAM-1)
O=C(Nc1ccccc1N1CCCC1)c1cc2ccccc2o1	none (no result: D2 PAM-2)
COc1ccc2[nH]c3c(c2c1)CCn1c-3nc2sc(C(=O)Nc3ccccc3)c(C)c2c1=O	D2 antag 39.2 (no result: D2 ag-1, D2 PAM-1)
COc1cccc2sc3cc(C#CC4(O)CCCCC4)ccc3c(=O)c12	D2 ag-1 inconclusive (no result: D2 antag, D2 PAM-2, D2 ag-2)
CC1(C)Oc2ccc3ccc(=O)oc3c2C(N2CCCCC2)C1O (stereo unspecified)	none
COc1cc(NC(=O)c2ccc3c(c2)OCO3)ccc1NC(=O)C(C)C	D2 antag 64
O=C(c1cccs1)c1cn(CCOc2ccccc2Cl)c2ccccc12	none (no result: D2 ag-1, D2 antag, D2 PAM-1)
CCOC(=O)CN1CC23C=CC(O2)C(C(=O)NC2CCCC2)C3C1=O (stereo unspecified)	D2 PAM-2 45.5
CC(C)(C)c1ccc(NC(=O)Cn2cnc3cc([N+](=O)[O-])ccc3c2=O)cc1	D2 ag-1 inconclusive
C=CCC(NCc1ccccc1)c1ccc(OC)cc1 (stereo unspecified)	none
O=c1cc(N2CCN(Cc3ccccc3)CC2)[nH]c(=O)n1-c1ccc(Br)cc1	D2 antag 38
COc1ccc(-c2cc3ccccc3oc2=O)cc1NC(=O)c1ccc(Br)o1	none
Cc1cc(C)n(C(=O)CNc2cccc(Cl)c2C)n1	none
COC(=O)c1ccc(/C=C/c2c(-c3ccc(OC)cc3)oc3ccccc23)cc1	D2 antag 47
O=C1NCCN1c1ncc([N+](=O)[O-])s1	D2 antag 54.0, D2 ag-2 59.1
O=C(NCc1ccccc1)c1onc(CSc2ccccc2)c1C(=O)NCC1CC1	D2 antag 38.8
CCN(CC)CCCNC(=O)c1cn(CC)c2ccc(S(=O)(=O)N3CCC(C)CC3)cc2c1=O	none (no result: D2 ag-1, D2 antag, D2 PAM-1)
Cc1cc2c(s1)Nc1ccccc1N=C2N1CCN(C)CC1	D2 antag 77 (no result: D2 ag-1, D2 PAM-1, D2 PAM-2, D2 ag-2)

Compound activity deposited in PubChem by National Center for Advancing Translational Sciences (NCATS).
